# From PubChem BioAssay (NCI)
# Values joined by “and” are separate entries in the source; they are usually repeats but may differ in a detail not shown here. Equal values may be shown once. About 83,000 compounds went through this panel and 20% of them were active in at least one assay; those are over-represented in the sample as a whole.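 A percent growth of 40 corresponds to 60% growth inhibition; 0 means no net growth; -100 means all cells died. Active threshold: below 10.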 Unmarked numbers belong to inactive results. Active and inactive are the calls of the source.
# System: MDA-MB-468 breast
# Test: NCI-60 one-dose screen, 48 h (100 = growth as untreated, 0 = no growth, -100 = all killed)
# Details: 10 µM unless noted
row,Compound,growth
1,C=CCCCOC1[C@H](OCc2ccccc2)C(OCc2ccccc2)C(OC)O[C@@H]1CNC(=O)c1cccc(I)c1 (some centres undefined),24.8%
2,COc1ccc(-c2nc(N3CCCC3=O)sc2Br)cc1OC,94.8%
3,CCN(CC)c1ccc(/C=C/C=C2\NC(=O)NC2=O)cc1,-5.35% (active)
4,CC(C)(C)c1cc(-c2nc3ccc(N4CCN(S(C)(=O)=O)CC4)cc3[nH]2)cc(C(C)(C)C)c1O,96.1%
5,COCCCNC1=C(C#N)C(=O)NC(c2cccs2)S1 (centres undefined),93.8%
6,CN(C)c1ccc(C2(Cl)c3ccccc3N(C)c3ccccc32)cc1,50.8%
7,O=c1[nH]c(-c2ccccn2)nc2sc3c(c12)CCCCC3,50%
8,C#CC#CC#CC#CC#CC#CC#CC#CC[C@@H]1OC[C@@H](COC(=O)O[C@@H](C(=O)O[C@H]2C[C@@]3(O)[C@@H](OC(=O)c4ccccc4)[C@@H]4[C@]5(OC(C)=O)CO[C@@H]5C[C@H](O)[C@@]4(C)C(=O)[C@H](OC(C)=O)C(=C2C)C3(C)C)[C@@H](NC(=O)c2ccccc2)c2ccccc2)O1,-4.7% (active)
9,CCCCOc1ccc(Nc2cc(Cl)ccc2C(=O)O)cn1,99.6% and 103%
10,C=C(C)C(=O)O[C@H]1C[C@@]2(C)OC(=CC2=O)[C@H](C)[C@H](O)[C@H]2OC(=O)C(=C)[C@@H]21,24.7%
11,COC(=O)c1nc(-c2ccccc2)oc1S(=O)(=O)N1CCCC(C)C1 (centres undefined),29.2%
12,Cc1nc2sc(C(=O)Nc3ccccc3)c(N)c2cc1C(=O)/C=C/c1ccccc1,2.08% (active)
13,COC(=O)C1(C)CCC[C@]2(C)[C@H]3C[C@H]4C(C(C)C)=C[C@]3(CC[C@@H]12)[C@H]1[C@@H]4[C@@H](OC(=O)c2ccco2)CC[C@@H]1OC(=O)c1ccco1 (some centres undefined),102%
14,CO[C@H]1/C=C(/C)CCC[C@H](C)[C@H](O)[C@@H](C)C(=O)C(C)(C)[C@@H](O)CC(=O)O[C@@H]1/C(C)=C/c1csc(C)n1,-23.3% (active)
15,CC(C)c1ccc(C(=O)Nc2nc3ccc(O)cc3s2)cc1,2.85% (active)
16,COc1ccc2c(c1)[n+]([O-])c(C(=O)/C=C/C=C(\Cl)c1cc(OC)c(OC)c(OC)c1)c(C)[n+]2[O-],62.2%
17,CCOC(=O)c1cnn(-c2nc(-c3ccc(F)cc3)c(C#N)c(N3CCOCC3)n2)c1N,92.6%

row,Compound,growth
1,CCCCCCCn1cc2c(NCCc3ccccc3)ncnc2n1,105%
2,NC(N)=Nc1ccc(Oc2cccc(NC(N)=Nc3ccc(Br)cc3)c2)cn1,8.74% (active)
3,C=C(C)[C@@H]1CC[C@]2(C(=O)NCC(=O)O)CC[C@]3(C)[C@H](CC[C@@H]4[C@@]5(C)Cc6c([nH]c7ccccc67)C(C)(C)[C@@H]5CC[C@]43C)[C@@H]12,118%
4,COc1ccc(CN2C(=O)/C(=C\c3cc(OC)c(OC)c(OC)c3)c3cc(OC)ccc32)cc1,14%
5,Oc1ccc2c(c1)CCc1ccccc1-2,105%
6,CCOC(=O)C(COS(C)(=O)=O)(COS(C)(=O)=O)C(=O)OCC,122%
7,COc1cc2nc(Nc3cccc(Cl)c3)nc(N)c2cc1OC,26.8%
8,O=C1Nc2ccccc2C2c3cccn3-c3ccccc3N12 (centres undefined),47.8%
9,N#C/C(=C\c1ccc2ccccc2c1)C(=O)Nc1sc2c(c1C#N)CCC2,96.8%
10,COc1ccc(Cn2cc(Cn3cc(C=C4C(=O)NC(=O)NC4=O)c4ccccc43)nn2)cc1,18.5%
11,COc1cc(NCCN=C(N)NC(N)=NC(C)C)c2ncccc2c1,-46.5% (active)
12,Cn1c(=O)c2[nH]c(Cc3ccc4c(c3)OCO4)nc2n(C)c1=O,106%
13,C=C1CCC2C3(C)COC(C)(C)OC3CCC2(C)C1C/C=C1/C(=O)OCC1Oc1ccccc1OC (centres undefined),60.6%
14,Cc1cc(=O)[nH]c(=O)n1Cc1cn(-c2c3ccccc3nc3ccccc23)nn1,-66.7% (active)
15,COc1ccc2c(c1)C(=O)/C(=C/c1ccc([N+](=O)[O-])o1)O2,-49.4% (active)
16,COc1ccc(CN2C(=O)/C(=C\c3cc(OC)c(OC)c(OC)c3)c3ccccc32)cc1,5.64% (active)
17,O=C(O)C1(Cc2cccc(Nc3nccs3)n2)CCC(Oc2cccc(Cl)c2F)CC1 (centres undefined),33.4%
